Experimental data: the supplement of paper PMC6992640
± gives the standard deviation of the averaged measurements.

Tested on: HCI13 (cells of an ER-positive luminal breast cancer xenograft)
Assay: cell viability (% of vehicle); higher = less cytotoxic
Details: 10 µM; 72 h
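Also: PDX cells carrying CMV promoter-driven luciferase, viability read as total photon flux per second by IVIS imaging following D-luciferin, vehicle control 0.1% DMSO.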

Compound | cell viability
CCC(C)C(=O)OC1CC(C)C=C2C=CC(C)C(CCC3CC(O)CC(=O)O3)C21 (stereo not drawn) [Lovastatin] | 131 ± 14
Nc1nc(Cl)nc2c1ncn2C1OC(CO)C(O)C1F (stereo not drawn) [Clofarabine] | 180 ± 11
CC(=O)[N-]S(=O)(=O)c1ccc(N)cc1.[Na+] [Sulfacetamide Sodium] | 96.8 ± 5.9
Cc1cccc(C)c1NC(=O)C1CCCCN1C.Cl (stereo not drawn) [Mepivacaine HCl] | 124 ± 2.2
Cc1onc(-c2ccccc2Cl)c1C(=O)NC1C(=O)N2C1SC(C)(C)C2C(=O)[O-].O.[Na+] (stereo not drawn) [Cloxacillin Sodium] | 191 ± 2.4
CN1CCC(=C2c3ccccc3C=Cc3ccccc32)CC1.Cl [Cyproheptadine hydrochloride] | 89.6 ± 1.1
NCCCCC(NC(CCc1ccccc1)C(=O)O)C(=O)N1CCCC1C(=O)O.O.O (stereo not drawn) [Lisinopril dihydrate] | 113 ± 3.5
NC(=O)C1CCCc2c1[nH]c1ccc(Cl)cc21 (stereo not drawn) | 148 ± 9
CC(=O)O[C@@]12CO[C@@H]1C[C@H](O)[C@@]1(C)C(=O)[C@H](O)C3=C(C)[C@@H](OC(=O)[C@H](O)[C@@H](NC(=O)OC(C)(C)C)c4ccccc4)C[C@@](O)([C@@H](OC(=O)c4ccccc4)[C@H]21)C3(C)C [Docetaxel] | 116 ± 22
COc1c(C)c2c(c(O)c1CC=C(C)CCC(=O)O)C(=O)OC2 [Mycophenolic acid] | 102 ± 9.5
CC(=O)N1CCN(c2ccc(OCC3COC(Cn4ccnc4)(c4ccc(Cl)cc4Cl)O3)cc2)CC1 (single isomer, unassigned; (+)) [(+)-Ketoconazole] | 98.9 ± 9.7
CC1COc2c(N3CCN(C)CC3)c(F)cc3c(=O)c(C(=O)O)cn1c23 (stereo not drawn) [Ofloxacin] | 186 ± 11
NC(N)=NS(=O)(=O)c1ccc(N)cc1 [Sulfaguanidine] | 108 ± 7.2
Cc1cc(C2CCCCC2)n(O)c(=O)c1 [Ciclopirox] | 73.9 ± 3.7
Cl.NC12CC3CC(CC(C3)C1)C2 [Amantadine HCl] | 120 ± 7.4
CCOc1nc2cccc(C(=O)OCc3oc(=O)oc3C)c2n1Cc1ccc(-c2ccccc2-c2nc(=O)o[nH]2)cc1 [Azilsartan Medoxomil] | 106 ± 14
NNC(=O)c1ccncc1.Nc1ccc(C(=O)O)c(O)c1 [Pasiniazid] | 182 ± 9.2
CCOc1cc(N)c(Cl)cc1C(=O)NCC1CN(Cc2ccc(F)cc2)CCO1.O=C(O)CC(O)(CC(=O)O)C(=O)O (stereo not drawn) [Mosapride Citrate] | 103 ± 23
Cc1cc(C2CCCCC2)n(O)c(=O)c1.NCCO [Ciclopirox ethanolamine] | 59.3 ± 3.2
Nc1cccc2c1C(=O)N(C1CCC(=O)NC1=O)C2=O (stereo not drawn) [Pomalidomide (CC-4047)] | 91.9 ± 8.8
COC1C(OC(N)=O)C(O)C(Oc2ccc3c(O)c(NC(=O)c4ccc([O-])c(CC=C(C)C)c4)c(=O)oc3c2C)OC1(C)C.[Na+] (stereo not drawn) [Novobiocin Sodium] | 140 ± 2.5
O=C1NC(=O)[C@@H](c2c[nH]c3ccccc23)[C@H]1c1cn2c3c(cccc13)CCC2 [Tivantinib (ARQ 197)] | 43.6 ± 9.6
CNCc1ccc(-c2[nH]c3cc(F)cc4c3c2CCNC4=O)cc1.O=P(O)(O)O | 145 ± 9.1
CC(=O)N[C@H](Cc1ccc2ccccc2c1)C(=O)N[C@H](Cc1ccc(Cl)cc1)C(=O)N[C@H](Cc1cccnc1)C(=O)N[C@@H](CO)C(=O)N[C@@H](Cc1ccc(O)cc1)C(=O)N[C@H](CCCNC(N)=O)C(=O)N[C@@H](CC(C)C)C(=O)N[C@@H](CCCNC(=N)N)C(=O)N1CCC[C@H]1C(=O)N[C@H](C)C(N)=O [Cetrorelix] | 190 ± 48
COc1ccc(C=Cc2cc(OC)c(OC)c(OC)c2)cc1OP(=O)([O-])[O-].[Na+].[Na+] [Fosbretabulin (Combretastatin A4 Phosphate (CA4P)) Disodium] | 41.7 ± 5.6
COC(=O)NC(C(=O)NC(Cc1ccccc1)C(O)CN(Cc1ccc(-c2ccccn2)cc1)NC(=O)C(NC(=O)OC)C(C)(C)C)C(C)(C)C.O=S(=O)(O)O (stereo not drawn) | 100 ± 5.6
NC(=O)N1CCC(CC(=O)N2CCC(C3c4ncc(Br)cc4CCc4cc(Cl)cc(Br)c43)CC2)CC1 (stereo not drawn) [Lonafarnib] | 43.2 ± 17
C#C[C@]1(O)CC[C@H]2[C@@H]3CCC4=CCCC[C@@H]4[C@H]3C(=C)C[C@@]21CC [Desogestrel] | 41.5 ± 5.2
